Targets with a hit are over-represented here; the source holds about 8,800 in all. About 0.5% of all pairs of compound and target were hits.

Chain of UniProt Q9Y244 (Q9Y244 whole entry, looked up): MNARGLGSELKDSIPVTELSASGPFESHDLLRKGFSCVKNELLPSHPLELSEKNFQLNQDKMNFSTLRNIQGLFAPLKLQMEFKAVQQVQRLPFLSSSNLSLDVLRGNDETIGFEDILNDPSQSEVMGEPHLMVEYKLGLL
Chain of UniProt Q9UBF8 (Q9UBF8 whole entry, looked up): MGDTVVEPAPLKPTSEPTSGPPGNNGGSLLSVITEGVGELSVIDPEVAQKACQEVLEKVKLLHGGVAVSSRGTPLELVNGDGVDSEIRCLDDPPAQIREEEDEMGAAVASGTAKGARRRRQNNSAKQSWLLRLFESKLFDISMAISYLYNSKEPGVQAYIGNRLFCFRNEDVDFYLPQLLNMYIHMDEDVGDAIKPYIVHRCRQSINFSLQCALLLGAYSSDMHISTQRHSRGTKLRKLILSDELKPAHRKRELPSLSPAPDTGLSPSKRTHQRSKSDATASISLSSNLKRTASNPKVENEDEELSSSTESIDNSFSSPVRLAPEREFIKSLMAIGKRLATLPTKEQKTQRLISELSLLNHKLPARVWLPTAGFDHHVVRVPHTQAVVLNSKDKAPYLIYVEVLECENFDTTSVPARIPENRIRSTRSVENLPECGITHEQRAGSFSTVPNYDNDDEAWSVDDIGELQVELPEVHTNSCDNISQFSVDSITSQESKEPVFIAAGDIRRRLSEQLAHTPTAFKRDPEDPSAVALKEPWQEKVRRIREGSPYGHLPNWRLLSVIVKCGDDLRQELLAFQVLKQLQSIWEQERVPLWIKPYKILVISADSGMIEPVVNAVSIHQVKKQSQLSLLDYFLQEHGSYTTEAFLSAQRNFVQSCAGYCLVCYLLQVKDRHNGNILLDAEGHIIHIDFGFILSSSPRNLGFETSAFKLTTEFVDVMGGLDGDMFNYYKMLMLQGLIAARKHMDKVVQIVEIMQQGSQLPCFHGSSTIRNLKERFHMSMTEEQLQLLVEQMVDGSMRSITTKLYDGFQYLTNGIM
Chain of UniProt O60825 (O60825 whole entry, looked up): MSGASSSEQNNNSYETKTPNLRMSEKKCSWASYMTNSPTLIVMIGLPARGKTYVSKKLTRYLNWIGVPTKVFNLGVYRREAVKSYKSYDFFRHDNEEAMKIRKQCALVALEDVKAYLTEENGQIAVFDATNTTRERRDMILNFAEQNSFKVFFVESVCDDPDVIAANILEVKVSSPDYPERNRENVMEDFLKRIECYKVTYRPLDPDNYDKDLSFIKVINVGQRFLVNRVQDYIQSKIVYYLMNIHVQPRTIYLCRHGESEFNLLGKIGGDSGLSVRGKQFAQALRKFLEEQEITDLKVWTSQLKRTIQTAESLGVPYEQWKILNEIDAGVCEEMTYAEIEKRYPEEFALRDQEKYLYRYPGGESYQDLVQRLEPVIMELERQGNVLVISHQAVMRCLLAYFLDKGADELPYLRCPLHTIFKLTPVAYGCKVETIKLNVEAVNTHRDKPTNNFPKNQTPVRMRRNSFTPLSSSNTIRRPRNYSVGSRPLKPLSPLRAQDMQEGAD
Chain of UniProt Q15054 (Q15054 whole entry, looked up): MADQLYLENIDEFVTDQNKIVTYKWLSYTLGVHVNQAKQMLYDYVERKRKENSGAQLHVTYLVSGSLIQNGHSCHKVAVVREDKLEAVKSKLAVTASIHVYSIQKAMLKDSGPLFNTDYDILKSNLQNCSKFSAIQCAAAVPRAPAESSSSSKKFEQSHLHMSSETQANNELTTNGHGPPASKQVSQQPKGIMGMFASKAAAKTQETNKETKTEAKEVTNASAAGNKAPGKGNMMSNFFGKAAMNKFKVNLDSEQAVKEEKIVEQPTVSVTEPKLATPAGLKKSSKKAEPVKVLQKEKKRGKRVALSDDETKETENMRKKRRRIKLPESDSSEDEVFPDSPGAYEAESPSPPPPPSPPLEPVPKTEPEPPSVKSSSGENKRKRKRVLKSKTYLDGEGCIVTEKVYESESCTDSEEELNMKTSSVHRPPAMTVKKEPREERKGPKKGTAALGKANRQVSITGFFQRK
Chain of UniProt Q969Q6 (Q969Q6 whole entry, looked up): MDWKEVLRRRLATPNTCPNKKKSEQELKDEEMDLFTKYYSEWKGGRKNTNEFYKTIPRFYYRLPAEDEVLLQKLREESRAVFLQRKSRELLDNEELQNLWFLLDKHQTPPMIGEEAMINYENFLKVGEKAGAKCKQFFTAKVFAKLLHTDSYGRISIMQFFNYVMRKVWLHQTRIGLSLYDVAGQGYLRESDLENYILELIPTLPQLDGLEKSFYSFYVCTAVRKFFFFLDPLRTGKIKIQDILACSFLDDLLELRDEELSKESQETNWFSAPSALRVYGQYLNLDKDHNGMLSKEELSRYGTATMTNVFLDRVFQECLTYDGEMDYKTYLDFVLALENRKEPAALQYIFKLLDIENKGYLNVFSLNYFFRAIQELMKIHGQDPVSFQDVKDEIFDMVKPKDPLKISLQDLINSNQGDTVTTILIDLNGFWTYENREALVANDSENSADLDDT
Chain of UniProt Q8NEB9 (Q8NEB9 whole entry, looked up): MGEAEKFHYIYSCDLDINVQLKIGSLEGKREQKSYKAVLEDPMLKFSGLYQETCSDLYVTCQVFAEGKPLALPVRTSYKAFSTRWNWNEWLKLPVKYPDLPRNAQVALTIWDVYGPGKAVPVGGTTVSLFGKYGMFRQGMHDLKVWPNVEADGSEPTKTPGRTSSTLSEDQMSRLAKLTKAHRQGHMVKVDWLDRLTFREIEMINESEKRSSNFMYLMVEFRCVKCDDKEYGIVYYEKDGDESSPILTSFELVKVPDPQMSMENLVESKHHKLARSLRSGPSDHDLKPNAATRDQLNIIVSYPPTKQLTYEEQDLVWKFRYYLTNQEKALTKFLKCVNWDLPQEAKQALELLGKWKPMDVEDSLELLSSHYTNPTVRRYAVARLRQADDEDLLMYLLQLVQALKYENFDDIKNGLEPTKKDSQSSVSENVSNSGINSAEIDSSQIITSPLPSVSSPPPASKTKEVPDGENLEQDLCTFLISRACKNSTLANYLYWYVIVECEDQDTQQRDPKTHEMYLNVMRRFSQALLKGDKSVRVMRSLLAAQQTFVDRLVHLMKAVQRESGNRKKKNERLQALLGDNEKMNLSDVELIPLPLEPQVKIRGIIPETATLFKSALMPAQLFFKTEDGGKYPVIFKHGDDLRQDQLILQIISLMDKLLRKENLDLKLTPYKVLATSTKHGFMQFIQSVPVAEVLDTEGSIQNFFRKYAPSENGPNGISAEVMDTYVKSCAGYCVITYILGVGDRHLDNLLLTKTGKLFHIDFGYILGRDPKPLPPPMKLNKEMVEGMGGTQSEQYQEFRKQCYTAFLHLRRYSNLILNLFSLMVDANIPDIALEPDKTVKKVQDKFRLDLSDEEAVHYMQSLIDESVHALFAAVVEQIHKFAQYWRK
Chain of UniProt P18031 (P18031 whole entry, looked up): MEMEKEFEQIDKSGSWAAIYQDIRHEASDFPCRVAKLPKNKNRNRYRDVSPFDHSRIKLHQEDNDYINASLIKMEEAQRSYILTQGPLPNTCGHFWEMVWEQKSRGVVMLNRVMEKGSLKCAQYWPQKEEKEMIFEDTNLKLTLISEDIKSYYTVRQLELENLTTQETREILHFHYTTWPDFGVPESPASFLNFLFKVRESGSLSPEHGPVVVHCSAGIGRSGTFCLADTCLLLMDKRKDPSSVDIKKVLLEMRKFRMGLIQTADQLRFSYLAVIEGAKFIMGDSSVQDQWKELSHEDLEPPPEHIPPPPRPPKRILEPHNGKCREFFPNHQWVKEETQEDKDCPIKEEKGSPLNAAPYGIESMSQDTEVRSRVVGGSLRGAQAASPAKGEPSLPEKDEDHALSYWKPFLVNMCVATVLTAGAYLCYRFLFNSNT
Chain of UniProt Q9H4Z3 (Q9H4Z3 whole entry, looked up): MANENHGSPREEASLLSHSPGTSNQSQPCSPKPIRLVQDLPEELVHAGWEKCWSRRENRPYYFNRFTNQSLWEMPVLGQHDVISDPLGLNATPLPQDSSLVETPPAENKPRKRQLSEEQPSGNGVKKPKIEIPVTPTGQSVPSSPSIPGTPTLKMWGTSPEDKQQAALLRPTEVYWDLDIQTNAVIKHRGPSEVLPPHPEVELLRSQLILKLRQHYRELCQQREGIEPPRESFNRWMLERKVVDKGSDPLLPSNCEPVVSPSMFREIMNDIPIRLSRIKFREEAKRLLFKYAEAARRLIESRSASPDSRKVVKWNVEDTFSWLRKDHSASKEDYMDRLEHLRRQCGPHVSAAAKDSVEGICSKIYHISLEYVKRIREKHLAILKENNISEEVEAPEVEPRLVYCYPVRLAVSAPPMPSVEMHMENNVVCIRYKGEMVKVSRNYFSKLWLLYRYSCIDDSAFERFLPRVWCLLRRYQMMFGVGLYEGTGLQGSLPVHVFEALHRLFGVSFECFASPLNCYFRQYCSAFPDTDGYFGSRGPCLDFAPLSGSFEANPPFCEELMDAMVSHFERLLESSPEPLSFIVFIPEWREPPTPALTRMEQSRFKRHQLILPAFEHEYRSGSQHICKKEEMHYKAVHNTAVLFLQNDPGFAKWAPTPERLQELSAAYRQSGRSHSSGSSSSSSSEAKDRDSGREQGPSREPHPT
Chain of UniProt Q15366 (Q15366 whole entry, looked up): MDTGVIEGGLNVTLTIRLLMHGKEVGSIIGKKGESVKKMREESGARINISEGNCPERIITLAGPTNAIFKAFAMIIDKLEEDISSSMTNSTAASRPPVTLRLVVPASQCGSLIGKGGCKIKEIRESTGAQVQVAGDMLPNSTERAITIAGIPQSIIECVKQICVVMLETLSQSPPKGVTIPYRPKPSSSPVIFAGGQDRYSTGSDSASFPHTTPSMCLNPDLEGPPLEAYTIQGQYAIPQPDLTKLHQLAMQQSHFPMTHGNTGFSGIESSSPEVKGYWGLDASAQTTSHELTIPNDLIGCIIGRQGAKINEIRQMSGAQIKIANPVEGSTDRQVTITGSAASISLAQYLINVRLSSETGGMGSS
Chain of UniProt Q9H0N5 (Q9H0N5 whole entry, looked up): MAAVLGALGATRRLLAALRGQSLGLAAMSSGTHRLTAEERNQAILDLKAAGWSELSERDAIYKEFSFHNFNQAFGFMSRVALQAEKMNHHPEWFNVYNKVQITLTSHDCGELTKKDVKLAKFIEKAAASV

Compound in the assay: CC1=C(C=C(C=C1)NC(=O)C2=CC(=CC=C2)N(C)C)NC(=O)C3=CC=C(C=C3)O
Kind of assay: log2 fold change, soluble protein after heating vs DMSO (PISA); higher = thermal stabilisation; K562 lysate, 10 uM; active = over 0.2 and 3.5 SD of the protein, either way, in both replicates (recomputed). Put shortly:
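Values give the log-two fold change in thermal stability against solvent controls, from duplicates. Crude K562 extract at 1 mg/mL protein, made by dounce homogenisation in PBS pH 7.4 with 1 mM MgCl2, was treated with 10 μM compound for 30 min. After 3 min heating across 48°C-58°C, aliquots were pooled, adjusted to 0.5% NP-40 at 4°C and centrifuged at 21,000xg for 90 min. The supernatant was measured by TMTpro 16plex LC-MS/MS with channel sums equalised.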
On to PFDN2 (UniProt Q9UHV9), for which the log2 fold change is -0.033 (inactive). The figure for PUM1 isoform 3 (UniProt Q14671) is 0.049 (inactive); for POLR2G (UniProt P62487) it is -0.008 (inactive).

As for PRKCSH (UniProt K7ELL7), the log2 fold change was 0.005 (inactive). Consider PTK2 (UniProt Q05397), for which the log2 fold change is -0.007 (inactive).

Turning to PCIF1 (UniProt Q9H4Z3), the log2 fold change was 0.025 (inactive). The figure for PIK3C3 (UniProt Q8NEB9) is -0.011 (inactive); for PDIA4 (UniProt P13667) it is 0.011 (inactive).

In the case of PDCD4 (UniProt Q53EL6), the log2 fold change was 0.007 (inactive).

As to QKI (UniProt Q96PU8), the log2 fold change is 0.009 (inactive). With PTS (UniProt Q03393), the log2 fold change was -0.013 (inactive). Next, POMP (UniProt Q9Y244): 0.027 (inactive); POLD3 (UniProt Q15054): -0.017 (inactive); PI4KB (UniProt Q9UBF8): 0 (inactive).

Turning to PDE4DIP isoform 4 (UniProt Q5VU43), the log2 fold change was -0.033 (inactive). Next, PTPN6 isoform 4 (UniProt P29350): 0.011 (inactive); PGLS (UniProt O95336): -0.003 (inactive); PFKFB2 (UniProt O60825): -0.011 (inactive). The figure for PSTPIP2 (UniProt Q9H939) is -0.001 (inactive); for PI4K2A (UniProt Q9BTU6) it is 0 (inactive). Next, PLEKHO2 (UniProt Q8TD55): 0.252 (inactive); PLIN2 (UniProt Q99541): 0.025 (inactive); PHLDB1 (UniProt Q86UU1): -0.001 (inactive). Take PRKD3 (UniProt O94806): the log2 fold change was -0.022 (inactive). The figure for PTPN23 (UniProt Q9H3S7) is 0.009 (inactive); for PI4KA (UniProt P42356) it is 0.04 (inactive); for PUF60 isoform 2 (UniProt Q9UHX1) it is -0.036 (inactive). The figure for PKP3 isoform 2 (UniProt Q9Y446) is -0.019 (inactive). Next, PCBP2 isoform 3 (UniProt Q15366): -0.016 (inactive). Consider PTPN1 (UniProt P18031), for which the log2 fold change was 0.049 (inactive).

As for PPP2R3C (UniProt Q969Q6), the log2 fold change is 0.048 (inactive). Next, PPT2 isoform 3 (UniProt Q9UMR5): -0.015 (inactive). The figure for PDCD6IP (UniProt Q8WUM4) is 0.02 (inactive); for PCBD2 (UniProt Q9H0N5) it is -0.007 (inactive). Next, PHKB isoform 3 (UniProt Q93100): 0.022 (inactive); PFN1 (UniProt P07737): 0 (inactive). On to PIGO (UniProt Q8TEQ8), for which the log2 fold change is -0.047 (inactive). Next, PYCR2 (UniProt Q96C36): -0.017 (inactive); POGK (UniProt Q9P215): -0.047 (inactive).

Values taken from the supplement of paper PMC10849652.
